Bioassay records as filed in PubChem BioAssay.
ASM inhibitor = human S-ASM enzyme inhibition; 340,000 tested, 0.006% active; P17405; AID 504937; Potency, µM (top dose mostly 57.5 µM), usual class: inhibitors; placental ASM, HMU-PC fluorogenic substrate, 60 min
Target sequence (P17405 47-631 limits assumed): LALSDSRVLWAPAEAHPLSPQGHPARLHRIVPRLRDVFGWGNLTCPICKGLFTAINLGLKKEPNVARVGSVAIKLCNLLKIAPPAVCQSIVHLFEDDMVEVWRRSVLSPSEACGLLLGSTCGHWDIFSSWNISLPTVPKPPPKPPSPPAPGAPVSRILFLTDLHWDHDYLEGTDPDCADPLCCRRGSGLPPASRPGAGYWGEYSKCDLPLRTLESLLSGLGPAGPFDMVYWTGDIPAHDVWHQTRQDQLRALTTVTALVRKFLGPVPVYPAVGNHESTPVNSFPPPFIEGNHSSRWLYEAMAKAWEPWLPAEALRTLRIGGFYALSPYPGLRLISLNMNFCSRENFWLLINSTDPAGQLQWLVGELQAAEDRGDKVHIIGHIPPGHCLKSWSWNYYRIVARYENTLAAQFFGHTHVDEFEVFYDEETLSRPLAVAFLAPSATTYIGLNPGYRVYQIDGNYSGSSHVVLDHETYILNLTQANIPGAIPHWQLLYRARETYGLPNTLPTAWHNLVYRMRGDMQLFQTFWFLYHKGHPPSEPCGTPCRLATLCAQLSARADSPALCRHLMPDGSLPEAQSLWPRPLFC
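Human placenta-derived ASM preincubated with compound 10 min at room temperature, then reacted with 9 uM (final) fluorogenic HMU-PC substrate for 60 min at 37 C. Stop solution raises pH to 10; fluorescence read at Ex 386/Em 447 nm.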
DT40 TDP1 CPT = DT40-hTDP1 cell growth loss with CPT; chicken DT40 Tdp1-/-;hTDP1 cells + 20 nM CPT, ATP luminescence, 48 h; Potency, µM (doses to about 46.2 µM), most hits filed as inhibitors; 420,000 tested, 12% active; AID 686979; further: nearly all actives have a fitted effect of over 55% in size
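Chicken DT40 Tdp1-/- cells complemented with human TDP1, 400 cells/well, exposed to compounds plus 20 nM camptothecin for at least 48 h at 37 C; viability read as ATP content by CellTiter-Glo luminescence.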
HepG2 viability = counter-screen for TGF-b inhibitors: cytotoxicity in HepG2 cells | AID 588856 | HepG2 CAGA-GFP viability, ATP luminescence, 18 h | Potency, µM (series often up to 46.1 µM), actives largely listed as cytotoxic | 410,000 tested, 0.76% active
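CellTiter-Glo luminescence gave cytotoxicity after 18 hours at 37 degrees C. The cells were HepG2 CAGA-GFP in 1% FBS DMEM, stimulated with 500 pg/mL TGF-beta after compound addition. %Activity was normalised to no-cell wells (complete cell-killing) and DMSO (no toxicity), and curves were fitted and classified.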
IL-1B inflam inh = inflammasome signaling inhibition, IL-1 beta readout. THP-1 LPS/ATP IL-1B secretion, AlphaLISA, 16 h; active compounds read low. 360,000 tested, 4.7% active. activity change, % at 57.5 µM; in the data active means activity change below about -50%; inconclusive means mostly about -30% to -49%
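THP-1 cells pretreated 1 hr with compounds (up to 57.5 uM final), then stimulated with LPS (250 ng/mL final) plus ATP (1.25 mM final); secreted IL-1B measured by AlphaLISA after 16 hr, decreased signal indicating inhibition.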
DT40 TDP1 no CPT = qHTS for Inhibitors of human tyrosyl-DNA phosphodiesterase 1 (TDP1): qHTS in cells in absence of CPT. Potency, µM (series often up to 46.2 µM), hits mostly inhibitors. 420,000 tested, 15% active. AID 686978, 2013. DT40 Tdp1-/- hTDP1 cells, no CPT, ATP luminescence, 48 h; further: nearly all actives have a fitted effect of over 55% in size
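Growth of hTDP1-complemented DT40 Tdp1-knockout cells is measured by ATP luminescence after at least 48 hr compound exposure at 37 °C, with DMSO substituting for the 20 nM CPT used in the parallel screen.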
TGFb SMAD3 inh = inhibitors of TGF-b signaling | HepG2 CAGA-GFP TGF-b/SMAD3 reporter, GFP fluorescence, 18 h; TGF-beta stimulated, 500 pg/mL final | Potency, µM (series often up to 46.1 µM), usual class: inhibitors | 410,000 tested, 1.2% active | AID 588855; further: nearly all actives have a fitted effect of over 65% in size
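Per well, imaged GFP fluorescence of HEPG2 CAGA-GFP cells gives the signal; cells get compound, then TGF-beta (500 pg/mL final), 18 h at 37 degrees C; %Activity versus -TGF-beta and +DMSO controls.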
A number is an active result; n = inactive; u = inconclusive; x = no result shown; [ ] = dose if it differs, or a comment. An excerpt weighted towards active compounds, which were near 19% of everything screened. Unless noted, the call rests on the fitted dose curve; in most records, active means well fitted curve in the direction sought with a large enough effect; inconclusive means small, poorly fitted or top-dose-only effect, or another doubt; inactive means no such curve, though single readings can be large; an effect the other way counts as inactive or inconclusive.

SMILES	ASM inhibitor	DT40 TDP1 CPT	HepG2 viability	IL-1B inflam inh	DT40 TDP1 no CPT	TGFb SMAD3 inh
CCOC(=O)C1(CC)CC(CSc2nc3ccccc3[nH]2)OC1=O (stereo not drawn)	n	u	n	n	u	n
CCOC(=O)N1CCN(C(=O)C[C@@H]2C[C@@]3(C(=O)OCC)CCC=C3N(CCC3=CCCCC3)C2=O)CC1	x	u	x	n	u	x
CC(=O)Nc1ccc(NC(=O)COC(=O)c2ccc(S(=O)(=O)N(C)c3ccccc3)cc2)cc1	n	n	n	n	n	n
CCN(C(=O)c1cnc(N2CCOCC2)c2ccccc12)c1cc(C)ccc1C	x	23µM	n	x	u	u
COc1ccc(NC(=O)CSc2nc(-c3ccc(F)cc3)c3cccc(C)c3n2)cc1	x	u	n	x	u	n
CC(=O)C12OC(C)(C)OC1CC1C3CCC4=CC(=O)C=CC4(C)C3(F)C(O)CC12C (stereo not drawn)	n	n	n	-56.9	n	n
CC1=CC(C)[C@H](/C=N/n2c(=O)[nH]c3c([nH]c4ccc(C)cc43)c2=O)C(C)C1 (stereo partly drawn)	n	8.2µM	n	n	13µM	n
Cc1cccc(Cn2c(CNS(=O)(=O)c3ccc(C(C)C)cc3)nc3cccnc32)c1	x	u	n	x	14.6µM	u
CC1CN(S(=O)(=O)c2cc(C(=O)N3CCCCC3C)ccc2Cl)CC(C)O1 (stereo not drawn)	n	n	n	n	1.8µM	n
CCc1ccc(NS(=O)(=O)c2ccc3[nH]c4c(c3c2)CCCCCC4)cc1	x	u	n	x	u	u
O=C(NCCc1cccc(Cl)c1)c1cc2ccccc2oc1=O	n	n	n	n	n	n
Nc1ccn(C2OC(CO)C(O)C2F)c(=O)n1 (stereo not drawn)	x	1.3µM	n	n	2.06µM	n
CCC(Oc1ccccc1)C(=O)Nc1cc(-c2ccccc2OC)nn1-c1ccccc1 (stereo not drawn)	x	u	n	x	23µM	u
COc1ccc(CCCNC(=O)C2Cc3c(-c4cccc(NC(C)=O)c4)ccnc3O2)cc1 (stereo not drawn)	x	5.8µM	n	n	3.66µM	u
CCCN(C(=O)COC(=O)CCC(=O)c1ccccc1)c1c(N)n(Cc2ccccc2)c(=O)[nH]c1=O	x	n	n	n	n	n
CNC(=S)N1N=C(c2ccc(Br)cc2)CC1c1ccc(Br)cc1 (stereo not drawn)	n	14.6µM	n	u	11.6µM	n
COc1ccc(NC(=O)N2CCN(S(=O)(=O)c3ccc4c(ccn4C)c3)CC2)c(OC)c1	x	x	n	x	x	n
CC(C)[C@H](NC(=O)c1ccccc1F)C(=O)OCC(=O)Nc1sccc1C(N)=O	n	u	n	n	12µM	u
Cc1ccc(NC(=O)Cn2c(=O)n(Cc3ccccc3)c(=O)c3c2c2cc(C)ccc2n3C)cc1	x	u	n	x	u	n
C/C(=N\OC(=O)NC1CCCCC1)c1sc(-c2ccccc2)nc1C	n	25.9µM	n	u	20.6µM	n
CCN(C(=O)c1cn(-c2ccc(OC)cc2)c(=O)c2ccccc12)c1cccc(Cl)c1	x	16.4µM	n	x	16.4µM	15.8µM
O=C(Nc1cccc(OCc2cc(=O)n3ccccc3n2)c1)c1ccccc1Br	x	u	n	x	u	n
NC(=O)c1ccc(Nc2nc(C(N)c3ccccc3Cl)cs2)cc1 (stereo not drawn)	x	u	n	n	u	n
COc1ccc(NC(=O)C(NS(=O)(=O)c2ccc3c(c2)CCCC(=O)N3)C(C)C)c(OC)c1 (stereo not drawn)	x	n	n	x	n	n
COc1ccc(/C=C/c2nc(C#N)c(N3CCCCC3)o2)cc1OC	x	23µM	n	x	16µM	n
SMILES	ASM inhibitor	DT40 TDP1 CPT	HepG2 viability	IL-1B inflam inh	DT40 TDP1 no CPT	TGFb SMAD3 inh
COc1ccc(CCNC(=O)Cn2c(=O)c3cccn3c3ccc(F)cc32)cc1OC	x	n	n	x	u	u
CC(=O)c1ccc(-c2cccc(C3C4C=CCCC4(C)C(=O)N3Cc3ccccc3)c2)cc1 (stereo not drawn)	x	x	n	x	x	18µM
CCN(CC)S(=O)(=O)c1cccc(NC(=O)c2cccc(S(=O)(=O)N3CCCC3)c2)c1	n	u	n	n	16µM	n
O=C(c1ccc2c(c1)OCCO2)C1CCN(C(=O)c2ccc(F)cc2)CC1	n	u	n	n	u	n
CCC/C(=C1/c2ccccc2C(=O)N1c1ccccc1)c1ccc2c(c1)OCCO2	n	u	n	n	n	u
COC(=O)c1ccc(COc2cccc3c2CCN(Cc2ccccc2)C3=O)o1	n	u	n	n	u	u
COc1cc2c(cc1NC(=O)c1cccnc1)oc1ccccc12	n	u	n	n	u	n
O=C1[C@H]2CCC=C[C@H]2[C@H](c2cccc(Br)c2)N1Cc1ccccc1	n	u	n	n	13µM	u
Cc1ccc2c(c1)nnn2C1CCN(CC(=O)c2ccc(Cl)cc2)CC1	n	n	n	n	n	n
CCN1C(=O)[C@H]2[C@@H](c3ccc(C(F)(F)F)cc3)N[C@]3(CCCN(Cc4ccc(OC)cc4)C3=O)[C@H]2C1=O	x	21µM	n	n	10µM	u
Cc1ccc(C)c(NC(=O)Cn2c(=O)n(Cc3ccco3)c(=O)c3oc4ccccc4c32)c1	x	16µM	n	x	10µM	n
O=C(NCc1ccco1)c1cccc(-c2nnc(-c3ccccc3)o2)c1	n	21µM	n	n	u	n
CCCNC(=O)c1onc(CS(=O)(=O)c2cccc(OC)c2)c1C(=O)NCCC	n	u	n	n	n	n
COC(=O)c1cnn(-c2nc(OC)cc(OC)n2)c1C	n	n	n	n	u	n
CCOC(=O)C1CCN(c2ccc(-c3cccs3)nn2)CC1	n	u	7.08µM	n	u	n
O=C1NC(Cc2ccccc2)c2nc3cc(F)ccc3c(=O)n2-c2cc3ccccc3cc21 (stereo not drawn)	x	5.17µM	n	n	5.8µM	n
NC(=O)COC(=O)c1ccc(Cl)c(S(=O)(=O)N2CCCCCC2)c1	n	n	n	n	n	n
C[C@@H]1C[C@H]2[C@@H]3C[C@H](F)C4=CC(=O)C=C[C@]4(C)[C@@]3(F)[C@@H](O)C[C@]2(C)[C@@]1(O)C(=O)COC(=O)C(C)(C)C	n	23.1µM	n	n	23.1µM	n
CN1c2ccc(Cl)cc2C(=O)NC1c1ccc([N+](=O)[O-])s1 (stereo not drawn)	n	20.6µM	n	n	23.1µM	u
CCOC(=O)c1ccccc1NC(=O)CN(c1cc(C(F)(F)F)ccc1Cl)S(C)(=O)=O	x	u	n	x	u	n
